In article PMC5540273 (PLoS ONE, 2017):
Where “and” joins values, the source holds several entries; their conditions need not be identical. Equal entries are not always repeated. Where two headings read alike, the source gives them in different places.

Columns and labels:
SIK2 = details: n = 1
SIK = details: concentration: 1 μM, replicates: in singlicate; n = 1
SLK = details: n = 1
SNARK = test system: T1, SNARK; details: n = 1
T1 construct: gene NUAK2

SNRK = details: concentration: 1 μM, replicates: in singlicate; n = 1
SRC = details: n = 1
SRMS = details: concentration: 1 μM, replicates: in singlicate; n = 1
SRPK1 = details: n = 1
SRPK2 = details: concentration: 1 μM, replicates: in singlicate; n = 1
SRPK3 = details: concentration: 1 μM, replicates: in singlicate; n = 1
STK16 = details: n = 1
STK33 = details: concentration: 1 μM, replicates: in singlicate; n = 1
STK35 = details: concentration: 1 μM, replicates: in singlicate; n = 1
STK36 = details: concentration: 1 μM, replicates: in singlicate; n = 1
STK39 = details: n = 1
SYK = details: n = 1
SgK110 = details: n = 1
TAK1 = test system: T2, TAK1; details: concentration: 1 μM, replicates: in singlicate; n = 1
T2 construct: gene MAP3K7

TAOK1 = details: concentration: 1 μM, replicates: in singlicate; n = 1
TAOK2 = details: concentration: 1 μM, replicates: in singlicate; n = 1
[1] = concentration: 1 μM, replicates: in singlicate
[2] = concentration: 1 μM,replicates: in singlicate, 1 µM
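Further: KINOMEscan kinase panel screen.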

Compound: Cc1c(Cn2ccn3c(=O)cc(N4CCOCC4)nc23)cccc1C(F)(F)F [GSK2289044]
- %Inh (SIK2; [1]): 0%
- %Inh (SIK): 0%
- %Inh (SLK; [1]): 13%
- %Inh (SNARK; [1]): 5%
- %Inh (SNRK): 0%
- %Inh (SRC; [1]): 0%
- %Inh (SRMS): 0%
- %Inh (SRPK1; [1]): 12%
- %Inh (SRPK2): 0%
- %Inh (SRPK3): 0%
- %Inh (STK16; [1]): 13%
- %Inh (STK33): 0%
- %Inh (STK35): 0%
- %Inh (STK36): 19%
- %Inh (STK39; [1]): 13%
- %Inh (SYK; [1]): 15%
- %Inh (SgK110; [1]): 0%
- %Inh (TAK1): 0%
- %Inh (TAOK1): 0%
- %Inh (TAOK2): 0%

Compound: Cc1c(O)cccc1Nc1ccnc2ccc(C(F)(F)F)cc12.Cl [GW466413]
- %Inh (SIK2; [1]): 0%
- %Inh (SIK): 0%
- %Inh (SLK; [1]): 8%
- %Inh (SNARK; [1]): 0%
- %Inh (SNRK): 0%
- %Inh (SRC; [1]): 79%
- %Inh (SRMS): 1%
- %Inh (SRPK1; [1]): 21%
- %Inh (SRPK2): 0%
- %Inh (SRPK3): 0%
- %Inh (STK16; [1]): 0%
- %Inh (STK33): 0%
- %Inh (STK35): 0%
- %Inh (STK36): 0%
- %Inh (STK39; [1]): 3%
- %Inh (SYK; [1]): 0%
- %Inh (SgK110; [1]): 0%
- %Inh (TAK1): 0%
- %Inh (TAOK1): 0%
- %Inh (TAOK2): 0%

Compound: COc1ccc(Nc2nccc(-c3cccc(NC(=O)c4cc5cc(F)ccc5[nH]4)c3)n2)cc1 [GSK1229782]
- %Inh (SIK2; [1]): 1%
- %Inh (SIK): 17%
- %Inh (SLK; [1]): 29%
- %Inh (SNARK; [1]): 33%
- %Inh (SNRK): 0%
- %Inh (SRC; [1]): 63%
- %Inh (SRMS): 0%
- %Inh (SRPK1; [1]): 44%
- %Inh (SRPK2): 18%
- %Inh (SRPK3): 0%
- %Inh (STK16; [1]): 22%
- %Inh (STK33): 5%
- %Inh (STK35): 0%
- %Inh (STK36): 0%
- %Inh (STK39; [1]): 4%
- %Inh (SYK; [1]): 49%
- %Inh (SgK110; [1]): 0%
- %Inh (TAK1): 64%
- %Inh (TAOK1): 2%
- %Inh (TAOK2): 0%

Compound: CSc1nn2c(=O)cc(N3CCOCC3)nc2n1Cc1cccc(C(F)(F)F)c1C [GSK2363608]
- %Inh (SIK2; [2]): 4% and 0%
- %Inh (SIK): 0%
- %Inh (SLK; [2]): 20% and 3%
- %Inh (SNARK; [2]): 18% and 0%
- %Inh (SNRK): 0%
- %Inh (SRC; [2]): 3% and 0%
- %Inh (SRMS): 0%
- %Inh (SRPK1; [2]): 34% and 16%
- %Inh (SRPK2): 0%
- %Inh (SRPK3): 0%
- %Inh (STK16; [2]): 23% and 13%
- %Inh (STK33): 0%
- %Inh (STK35): 0%
- %Inh (STK36): 0%
- %Inh (STK39; [2]): 8% and 13%
- %Inh (SYK; [2]): 30% and 26%
- %Inh (SgK110; [2]): 0% and 6%
- %Inh (TAK1): 0%
- %Inh (TAOK1): 0%
- %Inh (TAOK2): 0%

Compound: Cc1cccc(-c2nc(Nc3ccncc3)c3ccccc3n2)n1 [GW855857]
- %Inh (SIK2; [1]): 0%
- %Inh (SIK): 4%
- %Inh (SLK; [1]): 18%
- %Inh (SNARK; [1]): 0%
- %Inh (SNRK): 0%
- %Inh (SRC; [1]): 20%
- %Inh (SRMS): 0%
- %Inh (SRPK1; [1]): 0%
- %Inh (SRPK2): 54%
- %Inh (SRPK3): 15%
- %Inh (STK16; [1]): 7%
- %Inh (STK33): 2%
- %Inh (STK35): 0%
- %Inh (STK36): 5%
- %Inh (STK39; [1]): 0%
- %Inh (SYK; [1]): 14%
- %Inh (SgK110; [1]): 0%
- %Inh (TAK1): 0%
- %Inh (TAOK1): 0%
- %Inh (TAOK2): 17%

Compound: Cc1csc(-c2nc(Nc3ccncc3)c3ccccc3n2)n1 [GW869640]
- %Inh (SIK2; [1]): 1%
- %Inh (SIK): 4%
- %Inh (SLK; [1]): 22%
- %Inh (SNARK; [1]): 26%
- %Inh (SNRK): 20%
- %Inh (SRC; [1]): 8%
- %Inh (SRMS): 25%
- %Inh (SRPK1; [1]): 0%
- %Inh (SRPK2): 0%
- %Inh (SRPK3): 39%
- %Inh (STK16; [1]): 17%
- %Inh (STK33): 18%
- %Inh (STK35): 0%
- %Inh (STK36): 0%
- %Inh (STK39; [1]): 0%
- %Inh (SYK; [1]): 2%
- %Inh (SgK110; [1]): 8%
- %Inh (TAK1): 25%
- %Inh (TAOK1): 36%
- %Inh (TAOK2): 16%

Compound: Nc1nc(-c2nccs2)c(-c2ccnc3ccccc23)s1 [GW693542]
- %Inh (SIK2; [1]): 0%
- %Inh (SIK): 0%
- %Inh (SLK; [1]): 9%
- %Inh (SNARK; [1]): 8%
- %Inh (SNRK): 0%
- %Inh (SRC; [1]): 0%
- %Inh (SRMS): 0%
- %Inh (SRPK1; [1]): 20%
- %Inh (SRPK2): 0%
- %Inh (SRPK3): 31%
- %Inh (STK16; [1]): 32%
- %Inh (STK33): 0%
- %Inh (STK35): 0%
- %Inh (STK36): 0%
- %Inh (STK39; [1]): 10%
- %Inh (SYK; [1]): 24%
- %Inh (SgK110; [1]): 13%
- %Inh (TAK1): 0%
- %Inh (TAOK1): 0%
- %Inh (TAOK2): 0%

Compound: COc1ccccc1-c1ccc2c(NC(=O)C3CC3)n[nH]c2n1 [SB-711239]
- %Inh (SIK2; [1]): 0%
- %Inh (SIK): 3%
- %Inh (SLK; [1]): 8%
- %Inh (SNARK; [1]): 8%
- %Inh (SNRK): 14%
- %Inh (SRC; [1]): 6%
- %Inh (SRMS): 0%
- %Inh (SRPK1; [1]): 0%
- %Inh (SRPK2): 31%
- %Inh (SRPK3): 13%
- %Inh (STK16; [1]): 28%
- %Inh (STK33): 20%
- %Inh (STK35): 0%
- %Inh (STK36): 6%
- %Inh (STK39; [1]): 18%
- %Inh (SYK; [1]): 20%
- %Inh (SgK110; [1]): 14%
- %Inh (TAK1): 0%
- %Inh (TAOK1): 0%
- %Inh (TAOK2): 0%

Compound: COc1cc2ncn(-c3cc(OCC4CCCO4)c(C(N)=O)s3)c2cc1OC (stereo not drawn) [GSK204607]
- %Inh (SIK2; [1]): 93.5%
- %Inh (SIK): 0%
- %Inh (SLK; [1]): 96.3%
- %Inh (SNARK; [1]): 39%
- %Inh (SNRK): 0%
- %Inh (SRC; [1]): 0%
- %Inh (SRMS): 0%
- %Inh (SRPK1; [1]): 28%
- %Inh (SRPK2): 11%
- %Inh (SRPK3): 0%
- %Inh (STK16; [1]): 5%
- %Inh (STK33): 0%
- %Inh (STK35): 90%
- %Inh (STK36): 0%
- %Inh (STK39; [1]): 0%
- %Inh (SYK; [1]): 12%
- %Inh (SgK110; [1]): 0%
- %Inh (TAK1): 18%
- %Inh (TAOK1): 0%
- %Inh (TAOK2): 0%
